An excerpt weighted towards active compounds, which were near 2.4% of everything screened.
Pol eta inh-1 = blocks human DNA polymerase eta activity; 1.2% of 390,000 active; AID 588591; Q9Y253; recombinant Pol eta, fluorescent DNA replication assay; Potency, µM (doses to about 114 µM), without a hit: at the top dose activity change, negative = inhibition, hits mostly inhibitors; also: % is scaled to controls: 0 for no effect and ±100 for the full control effect
Target sequence (Q9Y253 whole entry, looked up): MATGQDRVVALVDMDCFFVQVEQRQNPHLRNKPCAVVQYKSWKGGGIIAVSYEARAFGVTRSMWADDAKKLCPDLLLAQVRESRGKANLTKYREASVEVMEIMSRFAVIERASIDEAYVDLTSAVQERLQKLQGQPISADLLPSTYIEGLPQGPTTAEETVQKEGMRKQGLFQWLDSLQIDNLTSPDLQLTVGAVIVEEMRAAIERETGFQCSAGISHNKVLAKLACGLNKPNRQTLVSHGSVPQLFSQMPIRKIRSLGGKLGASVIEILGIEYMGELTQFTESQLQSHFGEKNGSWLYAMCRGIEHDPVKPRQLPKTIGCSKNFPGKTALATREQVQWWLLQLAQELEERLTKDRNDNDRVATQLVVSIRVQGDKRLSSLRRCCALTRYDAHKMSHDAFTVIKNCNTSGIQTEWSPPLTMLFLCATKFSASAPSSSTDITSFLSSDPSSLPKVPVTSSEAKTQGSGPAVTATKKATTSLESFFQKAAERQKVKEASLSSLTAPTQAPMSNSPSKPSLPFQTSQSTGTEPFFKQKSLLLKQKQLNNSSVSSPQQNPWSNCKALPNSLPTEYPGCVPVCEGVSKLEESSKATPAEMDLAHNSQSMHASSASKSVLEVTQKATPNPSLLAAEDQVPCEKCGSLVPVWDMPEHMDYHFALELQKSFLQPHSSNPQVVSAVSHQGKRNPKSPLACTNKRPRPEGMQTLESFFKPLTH
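Fluorescent replication assay: 50 nM final substrate added after a 15 min room-temperature compound preincubation with 10 nM enzyme. Signal taken at 0 min and again at 10 min.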
Pol kappa inh-1 = inhibitors of human DNA polymerase kappa; Q9UBT6; purified Pol kappa, fluorescent DNA synthesis assay, 10 min; Potency, µM (series often up to 107 µM), for inactives: at the top dose activity, negative = inhibition, usual class: inhibitors; 0.53% of 400,000 active; AID 588579; also: % is scaled to controls: 0 for no effect and ±100 for the full control effect
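10 nM Pol kappa preincubated 15 min at room temperature with compounds, then reaction started with substrate at 50 nM final. Fluorescence read kinetically at 0 and 10 min; buffer-only wells served as negative control.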
FEN1 inh = blocks human flap endonuclease 1; 0.35% of 390,000 active; Potency, µM (top dose mostly 114 µM), for inactives: top-dose activity change, negative = inhibition, actives largely listed as inhibitors; Recombinant FEN1 flap cleavage, fluorescence, 15 min; AID 588795; P39748; also: % is scaled to controls: 0 for no effect and ±100 for the full control effect; nearly all actives have a fitted effect of over 65% in size
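FEN1 at 10 nM preincubated with compounds 15 min at room temperature, then flap DNA substrate added at 50 nM final. Signal read at 0 and 15 min; concentration-response fitted with four-parameter Hill equation.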
POLI inh = inhibitors of human DNA polymerase iota; Pol iota fluorescent replication assay, 10 min; 1% of 390,000 active; Q9UNA4; Potency, µM (doses to about 115 µM), for the others: top-dose activity, negative = inhibition, usual class: inhibitors; AID 588590
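Pol iota at 10 nM preincubated 15 min with compounds at room temperature; reaction started with fluorescent substrate, 50 nM final. Fluorescence read kinetically at 0 and 10 min; buffer-only wells as negative control.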
WRN helicase inh = inhibitors of human WRN helicase; Q14191; WRN helicase unwinding, fluorescent forked duplex, kinetic; Potency, µM (series often up to 114 µM), without a hit: at the top dose activity change, negative = inhibition, hits mostly inhibitors; 0.46% of 360,000 active; also: % is scaled to controls: 0 for no effect and ±100 for the full control effect; nearly all actives have a fitted effect of over 55% in size
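Fluorescence dequenching readout, ex 525 nm/em 598 nm, kinetic mode: forked duplex DNA (100 nM final) with adjacent fluorophore and quencher unwound by WRN (20 nM final) with 2 mM ATP. Compound preincubation 15 min, room temperature.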
POLB inh = blocks human DNA polymerase beta activity | AID 485314 | Potency, µM (titrated, usually from 114 µM), for inactives: at the top dose activity change, negative = inhibition, most hits filed as inhibitors | 1.3% of 340,000 active | Pol beta primer extension/strand displacement, fluorescence kinetic | P06746; also: % is scaled to controls: 0 for no effect and ±100 for the full control effect
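Pol beta (10 nM) and compounds were preincubated 15 min at room temperature, then 50 nM substrate (final) started primer extension/strand displacement. Reads were taken at 0 and 10 min; concentration-response data were fitted to a four-parameter Hill equation.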
TbPGK inh = validation of Trypanosoma brucei phosphoglycerate kinase inhibitors; 79% of 500 active; TbPGK coupled GAPDH assay, Kinase-Glo luminescence; shares compounds with Pol kappa inh-1; Potency, µM (highest dose often 57.5 µM), inactives show at the top dose activity change, negative = inhibition, most hits filed as inhibitors; AID 686980; also: % is scaled to controls: 0 for no effect and ±100 for the full control effect; nearly all actives have a fitted effect of over 65% in size
Pol iota confirm = Confirm cherry-picked inhibitors of human polymerase iota; Potency, µM, actives largely listed as inhibitors; shares compounds with Pol kappa inh-1; Pol iota primer extension, TAMRA/BHQ fluorescence; 77% of 1,500 active; AID 720496
Pol kappa inh-2 = Pol kappa (human) inhibition, cherry-pick confirmation; shares compounds with Pol eta inh-1; purified Pol-kappa, fluorescent strand-displacement substrate; Potency, µM, most hits filed as inhibitors; 76% of 920 active; AID 720501
Pol eta inh-2 = confirmation of human DNA polymerase eta inhibitors; shares compounds with Pol eta inh-1; Pol eta primer extension, TAMRA/BHQ fluorescence, 10 min; Potency, µM, most hits filed as inhibitors; 64% of 2,600 active
The depositor's hits bear a star; u = inconclusive; x = not tested or not shown; ! = not active in a repeat; [ ] = dose if it differs, or a comment. Calls follow the shape of the dose curve; as a rule, active = well fitted curve in the direction sought with a large enough effect; inconclusive = small, poorly fitted or top-dose-only effect, or another doubt; inactive = no such curve, though single readings can be large; an effect the other way counts as inactive or inconclusive. Potency is read from the fitted curve at half-maximal effect.

SMILES	Pol eta inh-1	Pol kappa inh-1	FEN1 inh	POLI inh	WRN helicase inh	POLB inh	Pol iota confirm	Pol kappa inh-2	Pol eta inh-2	others
O=C(/C=C/Nc1ccccc1Br)c1ccccn1	-15%	-5%	-1%	2%	-4%	5%	x	x	x	TbPGK inh=u
O=C1/C(=C/c2ccco2)SC(=S)N1CC1CCCO1 (centres undefined)	50µM*	89µM*	-23%	22µM*	u	13µM*	u	42*	67*
Cc1ccc(Cl)cc1-n1c(=O)c2sc3ccccc3c2n(Cc2ccccc2)c1=O	-21%	0%	19%	76%	x	2%	x	x	x
Cc1cc(C(=O)NCc2ccc(C(=O)O)o2)c(C)o1	4µM*	32µM*	1%	20µM*	-34%[57.1 µM]	28µM*	27*	x	6.7*	TbPGK inh=u
C[C@@H]1[C@H](c2ccccc2)OCCS(=O)(=O)N1Cc1cccc(C(F)(F)F)c1	x	-12%	-3%	36%	x	x	x	x	x
O=C(Nc1scc(-c2ccc(F)cc2)c1C(=O)O)c1ccco1	-13%	8%	14%	u	-28%	-11%	x	x	x
CCOC(=O)c1sc(=S)n(-c2ccc(OC)cc2)c1C	-18%	-1%	-10%	48%	3%	1%	x	x	x
Cc1nnc(SCC2=C(C(=O)O)N3C(=O)C(NC(=O)Cn4nc(C(F)F)cc4C)C3SC2)s1 (centres undefined)	8.9µM*	u	-3%	16µM*	-8%[11.6 µM]	u	x	x	27*	TbPGK inh=u
COc1cc(/C=C2/C(=N)N3C(=NC2=O)SN=C3S(C)(=O)=O)ccc1OS(=O)(=O)c1ccc(C)cc1	79µM*	-28%	-20%	u	u	u	u	x	30*
O=C1C=C(Nc2cccc3cccnc23)c2ccccc2C1=O	50µM*	u	50µM*	18µM*	-18%[57.1 µM]	u	u	x	u
COc1ccc(/C=N/Nc2ncc(Br)cn2)c(OC)c1	28µM*	5%	u	-4%	u	4.5µM*	42*	15*	x
Cc1cccc(-n2c(C)cc(/C=C3\C(=N)N4N=C(CC(C)C)SC4=NC3=O)c2C)c1	-17%	-6%	-7%	-6%	5%	3%	x	x	x
CC(C)CCNC(=O)C1CCCN(S(=O)(=O)c2ccc3c(c2)CC(C)N3C(=O)C2CC2)C1 (centres undefined)	-17%	16%	8%	-10%	3%	-5%	x	x	x
O=C(NCc1ccco1)c1cccc2c1C(=O)c1ccc(/C=C/c3ccccc3)cc1S2(=O)=O	14µM*	u	u	25µM*	-14%[11.6 µM]	x	42*	19*	38*
Cc1ccccc1Nc1cc2ccccc2c(=O)[nH]1	11µM*	-11%	-1%	u	u	-12%	75*	x	38*
CCOc1ccc2nc(SCC(=O)c3ccc(C)s3)sc2c1	-12%	-15%	2%	15%	0%	6%	x	x	x
COc1cc(-c2noc(C)c2/C=C/c2ccc(C(=O)O)cc2)cc(OC)c1OC	13µM*	71µM*	-5%	u	u	14µM*	42*	x	27*
Cc1ccc(CNC(=O)c2nnn(CC(=O)Nc3cccc(C)c3C)c2N)cc1	u	-10%	-7%	15%	-16%[11.6 µM]	u	27*	x	x
COc1ccc(-n2cc(-c3ccccc3)nc2SCC(=O)Nc2ccccc2)cc1Cl	-13%	-6%[60.1 µM]	3%	32%	x	0%	x	x	x
C/C(N)=C(/C#N)C(=O)CSc1nnc(Nc2c(C)cccc2C)s1	18µM*	79µM*	-19%	u	u	u	u	x	48*
Cc1ccc2nc(-c3ccc(Cl)c(NC(=O)COc4cccc(C)c4C)c3)oc2c1	-8%	9%	-3%	u	x	16%	x	x	x
COc1ccc2c(c1)c(=O)oc1cc(OCC(=O)N3CCc4ccccc4C3)ccc12	89µM*	u	-9%	u	u	11µM*	34*	8.4*	76*	TbPGK inh=3.3µM*
CCN(CC)C(=O)COC(=O)c1cc(-c2ccco2)nc2ccccc12	40µM*	79µM*	u	14µM*	u	28µM*	47*	x	67*
N#C/C(=C\c1ccc(-c2ccc(C(=O)O)cc2)o1)C(=O)Nc1ccc(F)cc1	5.6µM*	56µM*	45µM*	10µM*	56µM*	u	27*	x	27*
COc1ccc(NC(=O)Nc2ccc(OCc3ccccc3)cc2)cn1	-5%	12%	-5%	35%	0%	-1%	x	x	x
SMILES	Pol eta inh-1	Pol kappa inh-1	FEN1 inh	POLI inh	WRN helicase inh	POLB inh	Pol iota confirm	Pol kappa inh-2	Pol eta inh-2	others
S=c1[nH]nc(-c2cc(-c3ccccc3)n[nH]2)n1/N=C/C=C/c1ccco1	22µM*	50µM*	u	14µM*	u	22µM*	u	24*	30*
C=CCNC(=O)COC(=O)c1c2c(nc3ccccc13)CCC2	35µM*	89µM*	-19%	22µM*	u	22µM*	u	x	54*
NC(=O)C1CCN(C2=C(NS(=O)(=O)c3ccccc3)C(=O)c3ccccc3C2=O)CC1	2%	-9%	6%	29%	4%	9%	x	x	x
O=C(N=Nc1c(O)[nH]c2ccc([N+](=O)[O-])cc12)c1ccccc1Cl	40µM*	6%	u	38%	-7%[11.6 µM]	-30%	67*	x	u
O=C1C=C(Nc2ccccc2)C(=O)c2ccccc21	-9%	-3%	-13%	28%	-6%	45%	x	x	x
O=c1[nH]c(-[n+]2ccccc2)c(/C=N/N=C(\[O-])c2ccccc2)s1	7%	-20%	-18%	30%	-5%	24%	x	x	x
O=C1C=C(Nc2ccccc2C(=O)O)c2ccccc2C1=O	28µM*	-18%	u	18µM*	-36%[57.1 µM]	u	67*	x	38*

Compound activity as filed in PubChem.
